Values joined by “and” are separate entries in the source; they are usually repeats but may differ in a detail not shown here. Equal entries are not always repeated. Out of some 5,500 compounds screened, about 2,000 (36%) were called active. About 18% were inconclusive and are not listed. Rule as the data show it: active = normalized growth mostly below about 0.91 (no sharp cut-off); inconclusive = no clear call, values can overlap the other calls; inactive = mostly above about 0.92. The list shows a part of the results.
Experiment: chemical genetic growth profiling, strain panel (AID 1159580);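 also: tested at 20 µM; growth read once vehicle control cultures reached saturation at 30 °C; 1 = growth at the plate median or of vehicle wells; lower values mean less growth of the strain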
Conditions: S. cerevisiae deletion strains, growth OD

Measured: normalized growth

C=C1C[C@]23C[C@@]1(O)CC[C@H]2[C@@]12C=C[C@H](O)[C@@](C)(C(=O)O1)[C@H]2[C@@H]3C(=O)O
inactive: locus YAL013W, strain DEP1, active compounds read low 0.998 | locus YAL021C, strain ccr4, active compounds read low 0.976 | locus YAL026C, strain drs2, active compounds read low 1.04 | locus YAL030W, strain snc1, active compounds read low 1.03 | locus YBL061C, strain skt5, active compounds read low 1.02 | locus YBR009C, strain hhf1, active compounds read low 1.02 | locus YBR021W, strain FUR4, active compounds read low 1.01 | locus YBR023C, strain chs3, active compounds read low 1.02 | locus YBR171W, strain sec66, active compounds read low 1.03 | locus YBR229C, strain ROT2, active compounds read low 0.956 | locus YBR231C, strain swc5, active compounds read low 1.03 | locus YBR279W, strain paf1, active compounds read low 1.02 | locus YCL011C, strain gbp2, active compounds read low 1.03 | locus YCL016C, strain dcc1, active compounds read low 0.997 | locus YCL029C, strain bik1, active compounds read low 0.984 | locus YCL069W, strain vba3, active compounds read low 1.03 | locus YCR088W, strain abp1, active compounds read low 1.02 | locus YDL005C, strain med2, active compounds read low 1.03 | locus YDL035C, strain GPR1, active compounds read low 0.982 | locus YDL040C, strain nat1, active compounds read low 1.03 | locus YDL074C, strain BRE1, active compounds read low 1.02 | locus YDL101C, strain DUN1, active compounds read low 0.999 | locus YDL134C, strain PPH21, active compounds read low 1.03 | locus YDL185W, strain tfp1, active compounds read low 0.978 | locus YDL192W, strain arf1, active compounds read low 0.986 | locus YDR001C, strain nth1, active compounds read low 1.03 | locus YDR069C, strain doa4, active compounds read low 1.03 | locus YDR101C, strain arx1, active compounds read low 0.967 | locus YDR137W, strain rgp1, active compounds read low 1.03 | locus YDR150W, strain NUM1, active compounds read low 0.996 | locus YDR159W, strain sac3, active compounds read low 1.04 | locus YDR162C, strain NBP2, active compounds read low 0.976 | locus YDR195W, strain ref2 1 | locus YDR297W, strain sur2, active compounds read low 1.02 | locus YDR318W, strain mcm21, active compounds read low 0.984 | locus YDR334W, strain swr1, active compounds read low 1.02 | locus YDR335W, strain msn5, active compounds read low 1.02 | locus YDR388W, active compounds read low 0.998 | locus YDR392W, strain spt3, active compounds read low 0.885 | locus YDR502C, strain sam2, active compounds read low 1.03 | locus YEL003W, strain gim4, active compounds read low 1.02 | locus YEL037C, strain rad23, active compounds read low 1.02 | locus YEL061C, strain CIN8 (second series), active compounds read low 1.02 | locus YEL061C, strain CIN8, active compounds read low 1 | locus YER015W, strain faa2, active compounds read low 1.02 | locus YER016W, strain bim1, active compounds read low 1.03 | locus YER110C, active compounds read low 0.98 | locus YER111C, strain swi4, active compounds read low 1 | locus YER155C, strain BEM2 (second series), active compounds read low 1 | locus YER155C, strain BEM2, active compounds read low 0.991 | locus YER167W, strain BCK2, active compounds read low 0.989 | locus YFR010W, strain ubp6, active compounds read low 1.03 | locus YGL078C, strain dbp3, active compounds read low 1.02 | locus YGL086W, strain mad1, active compounds read low 1.01 | locus YGL167C, strain pmr1, active compounds read low 1.03 | locus YGL173C, strain kem1, active compounds read low 1.05 | locus YGL227W, strain vid30, active compounds read low 1.02 | locus YGL240W, strain doc1, active compounds read low 1.02 | locus YGL248W, strain PDE1, active compounds read low 1.01 | locus YGL253W, strain hxk2, active compounds read low 1.05 | locus YGR135W, strain pre9, active compounds read low 1.07 | locus YGR252W, strain gcn5, active compounds read low 1.05 | locus YHR013C, strain ard1, active compounds read low 1.02 | locus YHR027C, strain rpn1, active compounds read low 1.03 | locus YHR030C, strain SLT2, active compounds read low 0.996 and 1 | locus YHR079C, strain IRE1 (second series), active compounds read low 0.998 | locus YHR079C, strain IRE1, active compounds read low 0.998 | locus YHR094C, strain hxt1, active compounds read low 0.991 | locus YHR129C, strain ARP1, active compounds read low 0.998 | locus YHR142W, strain chs7, active compounds read low 1.04 | locus YHR200W, strain rpn10, active compounds read low 1.01 | locus YIL066C, strain RNR3, active compounds read low 0.98 | locus YIL073C, strain SPO22, active compounds read low 1.07 | locus YIL125W, strain kgd1, active compounds read low 1 | locus YIR030C, strain dcg1, active compounds read low 0.994 | locus YJL092W, strain hpr5, active compounds read low 1.02 | locus YJL095W, strain BCK1 (second series), active compounds read low 1.02 | locus YJL095W, strain BCK1, active compounds read low 1.06 and 1.01 | locus YJL115W, strain asf1, active compounds read low 1.02 | locus YJL129C, strain trk1, active compounds read low 1.04 | locus YJL134W, strain LCB3, active compounds read low 0.99 | locus YJL154C, strain vps35, active compounds read low 1.03 | locus YJL164C, strain tpk1, active compounds read low 1.01 | locus YJL166W, strain qcr8, active compounds read low 1.03 | locus YJL168C, strain set2, active compounds read low 1.01 | locus YJL187C, strain SWE1 (second series), active compounds read low 1.01 | locus YJL187C, strain SWE1, active compounds read low 1.03 | locus YJR043C, strain POL32, active compounds read low 0.96 | locus YJR066W, strain TOR1, active compounds read low 0.962 | locus YKL009W, strain mrt4, active compounds read low 1.03 | locus YKL068W, active compounds read low 1 | locus YKL085W, strain MDH1 (second series), active compounds read low 0.99 | locus YKL085W, strain MDH1, active compounds read low 0.99 | locus YKL160W, strain elf1, active compounds read low 0.998 | locus YKR001C, strain vps1, active compounds read low 1.01 | locus YKR026C, strain gcn3, active compounds read low 1.02 | locus YKR091W, strain srl3, active compounds read low 1.03 | locus YLL001W, strain dnm1, active compounds read low 0.986 | locus YLL026W, active compounds read low 1.02 | locus YLL041C, strain sdh2, active compounds read low 1.02 | locus YLR027C, strain aat2, active compounds read low 1.03 | locus YLR039C, strain RIC1, active compounds read low 0.989 | locus YLR058C, strain SHM2, active compounds read low 0.98 | locus YLR102C, strain apc9, active compounds read low 0.995 | locus YLR113W, strain HOG1, active compounds read low 0.998 | locus YLR221C, strain rsa3, active compounds read low 1.04 | locus YLR258W, strain gsy2, active compounds read low 1.02 | locus YLR262C, strain YPT6 (second series), active compounds read low 1.03 | locus YLR268W, strain sec22, active compounds read low 0.97 | locus YLR320W, strain mms22, active compounds read low 1.05 | locus YLR342W, strain FKS1, active compounds read low 1.03 | locus YLR357W, strain rsc2, active compounds read low 0.994 | locus YLR370C, strain arc18, active compounds read low 1.02 | locus YLR371W, strain rom2, active compounds read low 0.992 | locus YLR384C, strain iki3, active compounds read low 1.04 | locus YLR418C, strain cdc73, active compounds read low 1.09 | locus YML016C, strain PPZ1, active compounds read low 0.984 | locus YML032C, strain rad52, active compounds read low 0.984 | locus YML120C, strain ndi1, active compounds read low 1.01 | locus YML124C, strain tub3, active compounds read low 0.984 | locus YMR058W, strain fet3, active compounds read low 1.03 | locus YMR078C, strain ctf18, active compounds read low 0.999 | locus YMR125W, strain sto1, active compounds read low 1.01 | locus YMR129W, active compounds read low 1.02 | locus YMR205C, strain PFK2, active compounds read low 1.02 | locus YMR223W, strain ubp8, active compounds read low 1.01 | locus YMR231W, strain pep5, active compounds read low 1.01 | locus YMR263W, strain SAP30, active compounds read low 0.994 | locus YMR307W, strain GAS1, active compounds read low 0.969 | locus YNL067W, strain RPL9B, active compounds read low 1 | locus YNL071W, strain lat1, active compounds read low 1.02 | locus YNL128W, strain TEP1, active compounds read low 0.976 | locus YNL153C, strain GIM3, active compounds read low 1.02 | locus YNL183C, strain NPR1, active compounds read low 0.958 | locus YNL209W, strain ssb2, active compounds read low 1.03 | locus YNL233W, strain BNI4, active compounds read low 1.04 | locus YNL248C, strain rpa49, active compounds read low 1.05 | locus YNL250W, strain rad50, active compounds read low 0.998 | locus YNL271C, strain bni1, active compounds read low 0.982 | locus YNL298W, strain CLA4, active compounds read low 0.987 | locus YNL307C, strain MCK1, active compounds read low 1.01 | locus YNL322C, strain KRE1 (second series), active compounds read low 1 | locus YNR049C, strain mso1, active compounds read low 1.02 | locus YNR052C, strain pop2, active compounds read low 1.03 | locus YOL006C, strain TOP1, active compounds read low 0.967 | locus YOL012C, strain htz1 1.07 | locus YOL147C, strain pex11, active compounds read low 0.99 | locus YOR001W, strain rrp6, active compounds read low 1.04 | locus YOR061W, strain CKA2, active compounds read low 0.962 | locus YOR069W, strain VPS5, active compounds read low 0.996 | locus YOR070C, strain gyp1, active compounds read low 1.01 | locus YOR080W, strain dia2, active compounds read low 1 | locus YOR083W, strain WHI5, active compounds read low 0.997 | locus YOR106W, strain vam3, active compounds read low 0.982 | locus YOR136W, strain idh2, active compounds read low 0.989 | locus YOR144C, strain elg1, active compounds read low 0.991 | locus YOR184W, strain ser1, active compounds read low 0.954 | locus YOR231W, strain MKK1, active compounds read low 0.98 | locus YOR265W, strain rbl2, active compounds read low 1.02 | locus YOR270C, strain vph1, active compounds read low 1.11 | locus YOR290C, strain snf2, active compounds read low 0.985 | locus YOR316C, strain cot1, active compounds read low 0.984 | locus YPL051W, strain arl3, active compounds read low 0.992 | locus YPL078C, strain atp4, active compounds read low 0.995 | locus YPL106C, strain sse1, active compounds read low 0.993 | locus YPL240C, strain hsp82, active compounds read low 1.01 | locus YPL241C, strain CIN2, active compounds read low 0.997 | locus YPL256C, strain CLN2, active compounds read low 0.992 | locus YPR119W, strain clb2, active compounds read low 1.01 | locus YPR141C, strain kar3, active compounds read low 0.981 | locus YPR163C, strain tif3, active compounds read low 0.989 | locus YPR167C, strain met16, active compounds read low 1.01 | strain wtn01, active compounds read low 0.974
